Compound activity deposited in PubChem BioAssay by SRMLSC.
The list is not random: actives were taken first. Their share in the collection is about 6.5%.
NADH enzymes: inhibition of NAD/NADH coupling enzymes, library profiling. coupled PK/LDH NADH assays, four targets. IC50, µM (series often up to 10 µM). hit rate 0.02% among 65,000. AID 774;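 active = single-dose screening hits from any of four coupled enzyme assays that gave an IC50 when retested across doses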;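 also: the DPM-DC format reads NADH fluorescence rather than 340 nm absorbance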
MK inhibit: blocks S. pneumoniae mevalonate kinase. hit rate 0.48% among 65,000. purified MK, PK/LDH-coupled NADH absorbance 340 nm. inhibition, % at 10 µM. AID 555;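 active = ranked among the strongest by inhibition in the single 10 µM screen, a fixed top-ranked set picked for dose follow-up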
Spn PMK inh: blocks S. pneumoniae phosphomevalonate kinase; purified PMK, PK/LDH-coupled NADH absorbance 340 nm; AID 539; inhibition, % at 10 µM; hit rate 0.49% among 65,000;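 active = top-ranked compounds by inhibition in the single 10 µM screen, taking a fixed number of the strongest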
Autofluor 339: intrinsic fluorescence of library compounds, ex339/em460 – biochemical, MLSMR library, data from DPM-DC assay, artefact control, profiling panel. compound autofluorescence, ex339/em460 nm, NADH buffer; hits give high values; 1 = no-compound wells, NADH background. fluorescence fold increase at 10 µM. hit rate 5.5% among 65,000. AID 709;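 active = at 10 µM, mean starting fluorescence two-fold or more over control wells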;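 also: signal is the first read of a kinetic run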
DPM-DC inhibit: S. pneumoniae DPM-DC inhibition. purified DPM-DC, PK/LDH coupled NADH fluorescence. calls only at 10 µM. hit rate 0.49% among 65,000;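 active = the 320 compounds with the highest percent inhibition in the single-dose primary screen, excluding strongly autofluorescent ones, cut at about 32% in these data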;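 also: kinetic rate of NADH fluorescence loss reporting ADP formed by the decarboxylase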
Abs 340nm: compound absorbs light at 340 nm. compound absorbance at 340 nm, fold over control. fold change at 10 µM. 65,000 tested, under 10 active. AID 708;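 active = at 10 µM dose, initial 340 nm absorbance at least 2 fold that of control wells; inactive = change under 2 fold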;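 also: initial absorbance extrapolated from kinetic A340 decline of NADH oxidation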
A number is an active result; - = inactive; . = not tested or not shown; + = active, no number.

SMILES | NADH enzymes | MK inhibit | Spn PMK inh | Autofluor 339 | DPM-DC inhibit | Abs 340nm
CN1CC(=O)NC1=NC(=O)c1ccc(Cl)c(S(=O)(=O)N2CCCCCC2)c1 | - | - | 28.0 | - | - | -
Clc1ccccc1-c1nnc2sc(-c3ccc(Br)o3)nn12 | - | - | - | - | - | -
OCc1nc2ccccc2n1CC(O)COc1ccccc1 (stereo not drawn) | - | - | - | - | - | -
CCCc1cc(=O)oc2c(CN3CCN(C)CC3)c(O)c(Cl)cc12 | - | - | - | 2.31 | . | -
S=c1[nH]nc(-c2ccncc2)n1Cc1ccccc1 | - | - | - | - | - | -
Cc1nc2ccc(N)cc2c(=O)n1Cc1ccc(Cl)cc1 | - | - | - | 3.7 | . | -
O=C1c2ccccc2NC2(CCCCC2)N1c1ccc(O)cc1 | - | - | - | 3.74 | . | -
O=C(Nc1c(C(=O)O)[nH]c2ccccc12)NC1CCCCC1 | - | - | - | 3.9 | . | -
O=C1CC(c2cccnc2)c2cc3c(cc2N1)OCO3 (stereo not drawn) | - | - | - | - | + | -
COc1ccc2c(CCNC(=O)c3ccco3)c[nH]c2c1 | - | - | - | - | - | -
CC(=O)c1ccc(N2CCN(c3ccc(C(F)(F)F)cn3)CC2)cc1 | - | - | 40.0 | - | - | -
CC(=O)c1ccc(Oc2ncnc3sccc23)c(CN2CCOCC2)c1 | - | - | 25 | - | - | -
COc1ccc(Cn2c3nc4ccccc4nc3c3c(=O)n(Cc4ccco4)c(C)nc32)cc1 | - | - | - | - | - | -
COc1ccc(Cn2nnnc2C(c2ccncc2)N2CCOCC2)cc1 (stereo not drawn) | - | - | - | - | - | -
CC1(C)Cc2c(C#N)c(NCc3ccco3)nc(-c3ccco3)c2CO1 | - | - | - | 2.2 | . | -
Cc1ccc(CN2CC34C=CC(O3)C(C(=O)NCc3ccc5c(c3)OCO5)C4C2=O)cc1 (stereo not drawn) | - | - | - | - | - | -
Cc1ccc2c(c1)C(N1CCCC1=O)CC(c1ccco1)N2 (stereo not drawn) | - | - | - | 2.6 | - | -
O=C(Nc1cccc(-c2cn3cccnc3n2)c1)c1ccc(Br)o1 | - | - | - | 5.2 | . | -
c1csc(-c2ncc3ccccn23)c1 | - | - | - | 3.4 | . | -
COCCNC(=O)C(c1cccs1)N(C(=O)Cn1nnc2ccccc21)c1cccc(C)c1 (stereo not drawn) | - | - | - | - | - | -
Nc1cc(C(F)(F)F)ccc1C(=O)O | - | - | - | 2.13 | . | -
CN(c1ccccc1C(=O)N1CCc2ccccc2C1)S(C)(=O)=O | - | - | - | - | - | -
Cc1ccccc1CN1CCNC(=O)C1CC(=O)O (stereo not drawn) | - | - | - | - | - | -
CN1CCN(CCCNC(=O)c2cc3c(=O)n(C)c4ccccc4c3s2)CC1 | - | - | - | 2.1 | . | -
COCCNC(=O)c1ccc2c(c1)NC(=O)CS2 | - | - | 27.0 | - | - | -
SMILES | NADH enzymes | MK inhibit | Spn PMK inh | Autofluor 339 | DPM-DC inhibit | Abs 340nm
CCOCCCN1C(=O)CN(C2CCCCC2)C(=O)C1c1ccc(OC)c(OC)c1 (stereo not drawn) | - | - | - | - | - | -
O=C(CN1CCN(Cc2ccccc2F)C1=O)NCc1cccnc1 | - | - | - | - | - | -
COc1ccc(-c2c(NC(C)=O)n(C)c3ccccc3c2=O)cc1 | - | - | - | 3.81 | . | -
C=CCNc1ncnc2c1[nH]c1ccccc12 | - | - | - | 2.49 | - | -
CCCCc1nc(N2CCOCC2)c(C#N)c2c1CCCC2 | - | - | - | - | - | -
COc1ccc2[nH]c(=O)c(CN(Cc3cccs3)Cc3nnnn3C(C)(C)C)cc2c1 | - | - | - | - | - | -
COC(=O)CSc1ncc(C#N)c(N)n1 | - | - | - | - | - | -
C=CCNc1nc(N2CCOCC2)c(C#N)c2c1CN(C)CC2 | - | - | - | - | - | -
CCOC(=O)c1[nH]c2ccccc2c1NC(=O)C1CCCC1 | - | - | - | - | - | -
COC(=O)C(NC(=O)C(C)Oc1ccccc1)C(C)C (stereo not drawn) | - | - | - | - | - | -
COc1ccc(CCNc2oc(-c3ccc(C)cc3)nc2C#N)cc1OC | - | - | - | 2.1 | . | -
CC(=O)c1ccc(C(C)(C)c2ccc(C(C)=O)s2)s1 | - | - | - | - | - | -
CSc1nncc(-c2ccc(F)cc2)n1 | - | - | - | - | - | -
